# An excerpt weighted towards active compounds, which were near 1.4% of everything screened.
# EBV gp42 block: Epstein-Barr virus gp42 inhibitors, primary screen, biochemical, uHTS, fluorescence polarization; Fluorescence polarization binding assay, mP read-out; inhibition, % (tested at 21.74 µM); hit rate 0.42% among 220,000; in the data active = inhibition above about 50%
# Target sequence (Q1HVG2 whole entry, looked up): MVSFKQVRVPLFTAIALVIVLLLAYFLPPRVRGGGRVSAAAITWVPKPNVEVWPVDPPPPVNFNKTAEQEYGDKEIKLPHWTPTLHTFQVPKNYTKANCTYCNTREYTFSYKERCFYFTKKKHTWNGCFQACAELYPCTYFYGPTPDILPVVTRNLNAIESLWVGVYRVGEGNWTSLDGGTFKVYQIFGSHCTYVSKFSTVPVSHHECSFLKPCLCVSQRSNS
# BCLXL inh: inhibitors of human Bcl-xL, primary screen, biochemical, fluorescence polarization, HTS; Bcl-2-like protein 1 (Homo sapiens), Q07817; GST-Bcl-xL / FITC-Bim BH3 peptide fluorescence polarization; inhibition, % at 10.9 µM; hit rate 0.7% among 320,000; AID 2129, 2009;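 active = inhibition above the mean of all tested compounds plus 3 SD, cutoff set per campaign, cut at about 30% in these data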;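 also: 0% = DMSO wells and 100% = unlabeled Bim-BH3 peptide competitor; inhibitors lower millipolarization by displacing the labeled peptide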
# MCL1-BIM inh: inhibitors of MCL1 binding to BIM-BH3, primary screen, biochemical, fluorescence polarization; Induced myeloid leukemia cell differentiation protein Mcl-1 (Homo sapiens), Q07820; GST-MCL1 / FITC-Bim-BH3 fluorescence polarization; inhibition, % at 10.9 µM; hit rate 0.68% among 320,000; AID 2057, 2009;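 active = inhibition above the mean inhibition of all tested compounds plus 3 SD, set per campaign, cut at about 40% in these data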;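 also: 0% = DMSO wells and 100% = unlabeled Bim-BH3 peptide control; higher means more loss of mP so more displacement of Bim peptide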
# MEX-5 binding: MEX-5 zinc finger RNA-binding disruptors – biochemical, C. elegans, fluorescence polarization, MLPCN library, primary screen; Zinc finger protein mex-5 (Caenorhabditis elegans), Q9XUB2; MEX-5/FITC-TCR2 RNA binding; active compounds read low; activity score (negative = inhibition of binding), % at 10 µM; hit rate 0.38% among 300,000; AID 1832, 2009;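 active = inhibition past about -25% in most replicates, and total fluorescence under double the plate's negative control median, limit read from the data; inconclusive = replicates evenly split on the limit, or fluorescence at least double controls; inactive = too little inhibition in most replicates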;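 also: 0% = DMSO and -100% = 5 µM competing unlabeled TCR2 RNA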
# Target sequence (Q9XUB2 whole entry, looked up): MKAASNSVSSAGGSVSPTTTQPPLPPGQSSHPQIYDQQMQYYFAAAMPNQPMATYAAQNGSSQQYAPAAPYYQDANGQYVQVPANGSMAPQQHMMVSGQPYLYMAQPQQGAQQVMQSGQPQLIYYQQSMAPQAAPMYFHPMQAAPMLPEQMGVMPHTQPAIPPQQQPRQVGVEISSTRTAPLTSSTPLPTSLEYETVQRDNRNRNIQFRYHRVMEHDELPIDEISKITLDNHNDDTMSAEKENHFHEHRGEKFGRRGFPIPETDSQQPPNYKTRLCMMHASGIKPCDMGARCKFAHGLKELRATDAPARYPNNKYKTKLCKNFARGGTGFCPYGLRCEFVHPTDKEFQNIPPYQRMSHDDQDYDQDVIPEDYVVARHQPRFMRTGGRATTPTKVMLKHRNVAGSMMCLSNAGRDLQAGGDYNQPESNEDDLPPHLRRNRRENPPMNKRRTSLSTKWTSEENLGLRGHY
# GLD-1 RNA inh: GLD-1/TGE RNA complex disruptors, primary screen, biochemical, fluorescence polarization | hit rate 0.44% among 320,000 | purified GLD-1 + fluorescein TGE RNA | AID 2280, 2010 | Female germline-specific tumor suppressor gld-1 (Caenorhabditis elegans), Q17339 | inhibition, % at 5.96 µM;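 active = percent inhibition above a per-plate cutoff, the plate mean of test compounds plus 3 SD, cut at about 30% in these data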;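 also: 0% = DMSO wells with GLD-1 and probe and 100% = wells lacking GLD-1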
# E coli Lon inh: inhibitors of E. coli Lon protease, primary screen, biochemical, fluorescence polarization. purified E. coli Lon protease. inhibition, % at 7.94 µM. hit rate 0.42% among 360,000. AID 602123, 2011; in the data active = inhibition above about 13%, passing the limit was not always enough;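 also: 0% = enzyme with probe and DMSO and 100% = no enzyme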
# Starred values were filed as active, the others as inactive; i = inactive; u = inconclusive; x = no result shown.
SMILES,EBV gp42 block,BCLXL inh,MCL1-BIM inh,MEX-5 binding,GLD-1 RNA inh,E coli Lon inh
CCCCn1c(-c2cccnc2)nc2cc3[nH]c(=O)c(C(C)C)nc3cc21,x,31.2*,26.4,-9.0,18.2,-21.6
CC1CCN(C(=O)CSc2ccc(-c3ccccc3)nn2)CC1,2.7,3.8,2.9,1.7,2.4,-5.5
O=C(N/N=C/c1ccc([N+](=O)[O-])o1)c1cc2c(ccc3ccccc32)o1,60.2*,x,x,x,x,3.0
COc1ccc(C(=O)c2sc(Nc3ccccc3)c(C(=O)Nc3ccc(OC)c(OC)c3)c2N)cc1,3.1,62.7*,4.7,-0.3,3.4,-0.6
O=[N+]([O-])c1cc(Cl)cc(/C=N/Nc2nc3ccccc3s2)c1O,-5.9,4.4,8.5,-0.9,-0.8,0.7
CCOc1ccc2nc(N3C(=O)/C(=C/c4ccc(Cl)cc4)NC3=S)sc2c1,64.1*,x,x,-4.4,x,-7.1
O=C(Cc1nc2ccccc2[nH]c1=O)c1ccccc1,52.0*,x,x,-61.3*,x,-13.2
C#CCOc1ccc2c3c(c(=O)oc2c1)CCCC3,x,2.0,-3.0,0.8,6.0,-4.1
N=C1/C(=C\c2coc3ccc(O)cc3c2=O)C(=O)N=C2SC=CN12,32.9,60.9*,-23.0,u,54.9*,-232.8
Cc1c(N=C2Nc3cccc4cccc2c34)c(=O)n(-c2ccccc2)n1C,-68.1,-28.0,-52.4,-41.1*,-18.2,-62.4
O=C(CNC(=O)OCc1ccccc1)Oc1ccc2ccc(=O)oc2c1,x,5.2,5.1,0.3,7.4,-6.5
COC(=O)CSc1[nH]c2ccc(Br)cc2c1[N+](=O)[O-],-2.8,5.8,11.7,-1.4,-2.4,-2.6
N=C1/C(=C\c2ccc(-c3ccc(C(=O)O)cc3)o2)C(=O)N=C2SC=C(c3ccccc3)N12,61.1*,x,x,-1.3,x,-2.9
COCCCNC(=O)CCC(=O)NNc1nc2ccccc2c2nc(C)nn12,7.0,8.4,3.2,-50.1*,9.3,-1.0
CC(=O)NCCCC(=O)NN1C(=S)N(Cc2ccccc2)C(=O)C1CC(=O)Nc1cccc(C)c1 (centres undefined),1.7,-3.4,-1.2,0.0,-16.3,-9.1
COc1ccc(C(=O)/C=C/Nc2ccc([N+](=O)[O-])cc2C)cc1OC,-27.9,-7.1,-5.2,-43.3*,3.4,-10.6
O=C(Cc1ccccc1)NNc1c2ccccc2nc2ccccc12,-3.4,-2.0,4.1,1.6,7.0,1.9
O=C(Cc1ccc([N+](=O)[O-])cc1)N/N=C/c1ccc([N+](=O)[O-])o1,-38.7,3.5,1.9,1.2,-1.8,-5.8
O=c1cc(CSc2nnc(Nc3ccccc3F)s2)nc2sccn12,-20.6,-2.0,6.0,-0.9,3.6,4.9
Cc1cccc(OCC(=O)OCC(=O)Nc2sccc2C(N)=O)c1,x,x,x,x,1.7,-1.1
C[C@@]12C(=O)Nc3cc(F)c(F)cc3C(=O)N1[C@H]1c3cc(Cl)ccc3OC[C@@H]1[C@@H]2c1ccccc1,x,x,x,x,3.4,17.7
CC(=O)C1=C(c2ccccc2)N(C(C)=O)n2c(C)nnc2S1,-10.1,5.0,-4.9,-44.6*,4.5,-2.0
CC1=NN(C(N)=S)C(=O)C1N=Nc1ccc(S(N)(=O)=O)cc1 (centres undefined),x,5.3,6.7,-68.7*,0.5,-2.7
Cc1ccccc1C(=O)N=c1c(C#N)cc2c(=O)n3cccc(C)c3nc2n1Cc1ccco1,-98.4,18.8,15.1,0.1,9.8,x
N#Cc1cc2c(=O)n3ccccc3nc2n(-c2ccccc2Cl)c1=O,9.2,16.6,13.5,-26.7*,4.8,-3.3
SMILES,EBV gp42 block,BCLXL inh,MCL1-BIM inh,MEX-5 binding,GLD-1 RNA inh,E coli Lon inh
O=C(NN1C(=O)/C(=C/c2ccc(O)c([N+](=O)[O-])c2)SC1=S)c1ccccc1Cl,-29.4,-20.3,-32.2,-17.5,-35.1,-18.4
CN(C)c1ccc(/C=C(\C#N)C(=O)Nc2nc3c(s2)CCN(Cc2ccccc2)C3)cc1,105.7*,-98.9,-170.8,-15.2,-209.3,i
Oc1cc(NCc2ccc(F)cc2)cc2cccnc12,x,x,x,x,10.2,-11.2
CC(=O)N(C)c1ccc(N=Nc2c(C)[nH]n(C(N)=S)c2=O)cc1,-7.8,-1.1,0.1,-32.1*,3.7,-3.5
N=C1/C(=C\c2ccc(SCc3ccccc3)o2)C(=O)N=C2SC(CC(=O)N3CCOCC3)=NN12,-29.7,-11.6,-11.8,-30.0*,-20.0,-52.0
CCCCc1n[nH]c2c1/C(=N/OCC)CC(C)(C)C2,-10.9,0.9,-0.5,3.1,-1.4,-6.4
COc1ccc(-c2cn3nc4c(nc3n2)CCCC4)cc1,96.1*,x,x,x,x,-11.2
COc1ccc(-c2ccc(C(=O)N3CCN(C)CC3)c3occc23)c(C)c1,x,x,x,x,x,-1.5
CCCCNC(=S)N(C)/N=C/c1sc(N2CCCCC2)nc1-c1cccs1,30.6,39.1*,-3.2,-12.7,13.4,x
Cc1cc(O)cc2c1C(=O)/C(=C/c1ccco1)O2,x,62.9*,48.3*,-42.2*,49.9*,-26.4
Cc1[nH][nH]c(=O)c1C(c1ccc(-c2ccc(Cl)cc2Cl)o1)c1c(C)[nH][nH]c1=O,-3.8,x,x,x,x,x
O=C(CSc1ccc([N+](=O)[O-])cn1)Nc1cc(C(F)(F)F)ccc1N1CCOCC1,x,-2.1,6.6,-4.7,10.8,7.2
C[C@](N)(Cc1ccc(O)c(O)c1)C(=O)O,5.4,x,x,x,x,-10.1
COc1ccc(N2C(=O)C(Cl)=C(Nc3ccccc3O)C2=O)cc1,-16.6,12.8,19.2,-33.6*,2.7,-2.5
CC1=C(C#N)C(=O)NC(=O)/C1=C/c1ccc(-c2ccc(S(N)(=O)=O)cc2)o1,-1.9,18.0,18.6,-33.2*,5.6,-26.3
CCCCn1c(-c2cccc(Br)c2)nc2cc3[nH]c(=O)c(C(C)C)nc3cc21,x,31.1*,22.7,-6.9,18.8,-16.8
COc1ccccc1N1C(C)=CC(=C(C#N)c2nc3ccccc3s2)C=C1C,164.5*,-0.4,-12.7,-37.9*,-6.2,-4.7
O=C(O)COc1ccc(/C=C/c2nc(-c3ccccc3O)n[nH]2)cc1,x,7.9,5.0,-101.4*,10.1,-13.8
CCCOCC(O)CCc1n[nH]c(=S)n1-c1ccccc1 (centres undefined),-16.7,-3.1,7.8,-2.3,-6.3,-1.9
